Screening results as filed in PubChem BioAssay.
TcdB inh: blocks C. difficile toxin B glycohydrolase activity; TcdB glycohydrolase enzymatic assay, plate reader; inhibition, % at 9.99 µM; 0.24% of 350,000 active; AID 652162; in the data active = inhibition above about 10%
MazEF act: activators of E. coli MazEF toxin-antitoxin RNase | P0AE70 | FAM/BHQ RNA-DNA oligo cleavage fluorescence, 5 h | activation, % at 20 µM | 0.32% of 350,000 active; in the data active = activation above about 50%
RN4220 kill: kills Staphylococcus aureus RN4220. S. aureus RN4220 growth, OD600, 16 h. inhibition, % (test concentration not listed). 0.33% of 330,000 active. AID 1259311; in the data active = inhibition above about 85%;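 also: plate controls were untreated cells for no effect and reference antibiotic for full effect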
Mtb hypoxia inh: inhibitors of hypoxia-regulated fluorescent reporter in Mycobacterium tuberculosis. M. tuberculosis hypoxia-regulated fluorescent reporter, fluorescence. fluorescence inhibition, % (test concentration not listed). 0.1% of 300,000 active; in the data active = fluorescence inhibition mostly above about 23%, no sharp cut-off; inactive = mostly below about 17%
PfHsp40 yeast: compounds rescuing yeast from Plasmodium falciparum HSP40 toxicity; S. cerevisiae expressing PfHsp40, growth rescue, ATP luminescence; growth rescue, % at 12.5 µM; 0.68% of 340,000 active; AID 504582; in the data active = growth rescue above about 28%, passing the limit was not always enough;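 also: yeast W303a lacking pdr1 and pdr3 grown in galactose medium; growth measured after three days at 30 °C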
ugtP null kill: compounds lethal to S. aureus RN4220 ugtP deletion mutant. OD600 growth, 16 h. growth inhibition, % (test concentration not listed). 0.54% of 330,000 active. AID 1259309; in the data active = growth inhibition above about 68%;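 also: plate controls were untreated wells for no effect and antibiotic for full effect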
* hit, by the source's call; · = no result given; ! = not confirmed by another sample. Compounds with a hit are over-represented: about 1.3% of the library has one in this group of screens.

SMILES	TcdB inh	MazEF act	RN4220 kill	Mtb hypoxia inh	PfHsp40 yeast	ugtP null kill
Fc1ccc(CSc2nnc(-c3ccccn3)o2)cc1	1	5	4	39*	-1	6
ON=Cc1cc(Br)ccc1OCc1ccccc1F	·	·	6	·	·	87*
NC(=O)C[C@H](NC(=O)c1ccc(Cl)cc1)C(=O)OCc1ccccc1	1	5	3	28*	0	3
CC(C)(Sc1ccc(CCN(CCCCC2CCCCC2)C(=O)NC2CCCCC2)cc1)C(=O)O	-1	3	66	8	-1	86*
O=C(O)C(CC(=NO)c1ccc(Br)cc1)P(=O)(c1ccccc1)c1ccccc1 (configuration not stated)	·	·	2	8	·	-1
Cc1ccc(OCC(O)CN2C(=O)NC(C)(C)C2=O)cc1 (configuration not stated)	·	1	1	·	53*	3
C[C@@H]1CCCCO[C@H](CN(C)S(=O)(=O)c2ccc(F)cc2)[C@H](C)CN([C@H](C)CO)C(=O)c2cc(NC(=O)NC3CCCCC3)ccc2O1	-1	·	·	·	·	·
CC(C)NC(=O)N(C)C[C@@H]1Oc2cc(C#C[C@H](C)O)ccc2S(=O)(=O)N([C@H](C)CO)C[C@H]1C	1	·	·	·	·	·
Cc1ccc(C(=O)Nc2c(-c3cccs3)c(=O)c3ccccc3n2C)cc1	·	6	7	5	-2	-13
CCC1Sc2ccc(S(=O)(=O)Nc3ccc(OC)cc3)cc2NC1=O (configuration not stated)	1	3	96*	5	1	93*
Cc1cc(C)c(CSc2ncc(-c3ccc([N+](=O)[O-])cc3)[nH]2)c(C)c1	·	76*	47	·	1	8
Cc1cc(C(=O)N/N=C/c2ccc(O)c(O)c2O)c(C)n1-c1ccccc1	-2	-3	·	·	87*	·
Cc1cccc(N2C(=O)C=CC2=O)c1	0	9	-1	17	1	0
COC(=O)C1CC1C(NC(=O)c1ccc[nH]1)c1ccccc1 (configuration not stated)	·	·	6	15	·	0
CO[C@@]1(NC(=O)CSCC#N)C(=O)N2C(C(=O)O)=C(CSc3nnnn3C)CSC21 (some centres not stated)	·	·	3	4	·	6
CCCCn1c(O)c(C(=O)/C=C/c2ccc3c(c2)OCO3)c(=O)[nH]c1=O	-2	-12	·	·	0	·
C=CCn1c(CSc2ccccc2[N+](=O)[O-])n[nH]c1=S	1	3	3	7	0	-3
CCCNc1nc(C)cc(-c2cc(C(=O)Nc3ccccc3)on2)n1	1	7	·	·	196*	·
Clc1ccc(CSc2ccc(-c3ccccn3)nn2)cc1	2	-2	7	8	-1	3
COc1cccc(-c2coc3c(C)c4oc(=O)c(CC(=O)O)c(C)c4cc23)c1	1	-14	95*	2	3	99*
O=C1C(F)=CC(COC(c2ccccc2)(c2ccccc2)c2ccccc2)OC1n1cc(F)c(=O)[nH]c1=O (configuration not stated)	-6	5	·	·	154*	·
O=C(Nc1cc(Sc2ccccn2)cc([N+](=O)[O-])c1)c1cccc(Cl)c1	0	76*	-4	-8	6	-33
CN(C)c1ccc(C(=O)Nc2nnc(-c3ccc(Cl)cc3)o2)cc1	1	5	11	-2	-1	1
C[C@H]1CCCCO[C@H](CN(C)S(=O)(=O)c2ccc(Cl)cc2)[C@@H](C)CN([C@@H](C)CO)C(=O)c2cc(NS(=O)(=O)c3cn(C)cn3)ccc2O1	1	·	·	·	·	·
Cn1c(-c2c(N)n(C3CCCC3)c3nc4ccccc4nc23)nc2ccccc21	·	1	-4	-2	490*	-9
SMILES	TcdB inh	MazEF act	RN4220 kill	Mtb hypoxia inh	PfHsp40 yeast	ugtP null kill
CC1CCC2C(C)C(=O)OC3OC4(C)CCC1C32OO4 (configuration not stated)	2	-6	7	81*	137*	21
Cc1ccc(N=C2NC(=O)/C(=C/c3cccs3)S2)cc1C	·	54*	-20	2	-1	-11
O=C(Cc1n[nH]c(=O)[nH]c1=O)NN=Cc1c(O)ccc2ccccc12	·	·	4	-6	·	2
Cc1nc(NC(=O)c2ccc(Cl)cc2)nc2cc3c(cc12)OCO3	·	8	7	8	-1	12
Cc1ccc(COc2ccc(Br)cc2/C=N/O)cc1	·	3	·	·	450*	·
CCCCCOc1ccc(Br)cc1CSC(=N)N	4	36	0	11	2	-14
O=[N+]([O-])c1cc(Cl)cc(/C=N/NC(=S)Nc2ccc(S(=O)(=O)N3CCOCC3)cc2)c1O	2	6	·	·	449*	·
ON=Cc1cc(Br)ccc1OCc1cccc(F)c1	·	·	2	·	·	82*
COc1cc(C(=O)NC(=S)NNC(=O)c2cnccn2)cc(OC)c1OC	·	-1	20	9	132*	-1
CCCc1ccc(Oc2cn[nH]c2-c2ccc(O)cc2O)cc1	·	5	67	-4	181*	90*
FC(F)(F)c1cnc(NNC(=S)Nc2ccc(Cl)cc2)c(Cl)c1	·	3	92*	-6	1	70
CCc1cn(C2CC(O)C(CO)O2)c(=O)[nH]c1=O (configuration not stated)	1	1	0	-2	-1	1
CCN(Cc1cc(=O)n2ccsc2n1)c1cccc2ccccc12	-6	-11	14	-4	178*	-4
Cc1ccc(S(=O)(=O)NCCOCCNS(=O)(=O)c2ccc(C)cc2)cc1	·	-1	0	-1	1	-3
COc1cccc(-c2sc3ccc(OC)cc3c2-c2cc(F)cc(OC)c2)c1	0	-8	·	·	0	·
Cc1ccc(NC(=O)C2COc3ccccc3O2)cc1 (configuration not stated)	1	5	3	3	2	4
NC(=O)c1cc([N+](=O)[O-])ccc1Nc1ccccc1	5	-13	0	2	48*	-2
Cc1ccc(C(=O)Nc2ncc([N+](=O)[O-])s2)cc1	21*	-5	93*	18	6	92*
Cc1ccc(-c2ccc3c(c2)O[C@@H](CN(C)S(C)(=O)=O)[C@@H](C)CN([C@H](C)CO)S3(=O)=O)cc1	0	·	·	·	·	·
CC(=CC(=O)O)CC[C@@]1(C)C(C)CC[C@@]2(C)C(C)=CCCC12 (some centres not stated)	·	·	-7	9	·	38
COc1cc(OC)c(OC)cc1/C=C/c1ccnc2ccccc12	19*	0	·	·	0	·
O=C(CN1C(=O)SC(=Cc2ccc(O)cc2)C1=O)c1ccccc1	·	·	12	0	·	10
CCNC(=O)[C@H]1[C@H](CO)[C@H]2Cn3c(ccc(-c4ccccc4)c3=O)[C@H]2N1CC	14*	·	·	·	·	·
O=C(C=Cc1ccccc1)c1cc(Br)ccc1O	-1	-3	3	14	1	18
